In the supplement of paper PMC6555819:

Key:
Assay in all cases: PBM binding z-score (relative to random genomic background probes); higher = stronger binding; sequences stand for … in GC…GCGATTGACAGCGTAGAATGAAGG
[1] = test system: FXR:RXRa (NR concentration 270 nM, RXRa partner concentration 90 nM)
How it was run: (§1)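 Each nuclear receptor dimer, without ligand, was incubated for 1 h on custom Agilent 4×180K protein-binding microarrays. Binding was detected with antibodies against each partner (one per run), and scanned fluorescence was regression-normalized. The binding z-scores are referenced to random human genomic background probes.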

[2] = test system: LXRa:RXRa (NR concentration 270 nM, RXRa partner concentration 90 nM)
How it was run: as §1

[3] = test system: LXRa homodimer (NR concentration 270 nM)
How it was run: as §1

[4] = test system: LXRb:RXRa (NR concentration 270 nM, RXRa partner concentration 90 nM)
How it was run: as §1

[5] = test system: LXRb homodimer (NR concentration 270 nM)
How it was run: as §1

[6] = test system: PPARa:RXRa (NR concentration 270 nM, RXRa partner concentration 90 nM)
How it was run: as §1

[7] = test system: PPARg:RXRa (NR concentration 180 nM, RXRa partner concentration 90 nM)
How it was run: as §1

[8] = test system: PPARg:RXRa 270nM:90nM, anti-RXR (NR concentration 270 nM, RXRa partner concentration 90 nM)
How it was run: as §1

[9] = test system: PPARg:RXRa 30nM:10nM, anti-RXR (NR concentration 30 nM, RXRa partner concentration 10 nM)
How it was run: as §1

[10] = test system: PPARg:RXRa 90nM:30nM, anti-RXR (NR concentration 90 nM, RXRa partner concentration 30 nM)
How it was run: as §1

[11] = test system: PPARg:RXRa DBDmut IVT, anti-RXR (DBD mutation: RXRa K156A/R161A, NR concentration 270 nM, RXRa partner concentration 90 nM)
How it was run: as §1

[12] = test system: PPARg:RXRa IVT, anti-PPARg (NR concentration 270 nM, RXRa partner concentration 90 nM)
How it was run: as §1

[13] = test system: PPARg DBDmut:RXRa IVT, anti-PPARg (DBD mutation: PPARg1 K132A/R137A, NR concentration 270 nM, RXRa partner concentration 90 nM)
How it was run: as §1

[14] = test system: PPARg DBDmut IVT, anti-PPARg (DBD mutation: PPARg1 K132A/R137A, NR concentration 270 nM)
How it was run: as §1

[15] = test system: PPARg homodimer (NR concentration 180 nM)
How it was run: as §1

[16] = test system: PXR:RXRa (NR concentration 270 nM, RXRa partner concentration 90 nM)
How it was run: as §1

[17] = test system: PXR homodimer (NR concentration 270 nM)
How it was run: as §1

[18] = test system: RARa:RXR (NR concentration 270 nM, RXRa partner concentration 90 nM)
How it was run: as §1

[19] = test system: RARa homodimer (NR concentration 270 nM)
How it was run: as §1

[20] = test system: RARb:RXRa (NR concentration 270 nM, RXRa partner concentration 90 nM)
How it was run: as §1

Row | Sequence | PBM binding z-score [1] | PBM binding z-score [2] | PBM binding z-score [3] | PBM binding z-score [4] | PBM binding z-score [5] | PBM binding z-score [6] | PBM binding z-score [7] | PBM binding z-score [8] | PBM binding z-score [9] | PBM binding z-score [10] | PBM binding z-score [11] | PBM binding z-score [12] | PBM binding z-score [13] | PBM binding z-score [14] | PBM binding z-score [15] | PBM binding z-score [16] | PBM binding z-score [17] | PBM binding z-score [18] | PBM binding z-score [19] | PBM binding z-score [20]
1 | CAAACTAGGTCAATAGGTCAAAGTCCGCTTCCCG | 5.97 | 5.58 | 3.46 | 4.5 | 1.42 | 5.97 | 9.53 | 7.87 | 6.52 | 8.3 | 8.58 | 8.3 | 2.88 | 0.687 | 6.16 | 4.57 | 0.894 | 6.73 | 3.02 | 5.04
2 | AGATGTAGGTTACATCCGGGTCATTCAGGCTATG | 2.09 | 4.32 | 0.937 | 2.54 | 0.043 | 4.14 | 5.05 | 4.32 | 1.77 | 3.53 | 7 | 7.07 | 0.707 | 1.29 | 1.58 | 3.72 | 2.06 | 3.68 | -0.0966 | 2.24
3 | TCTAGTTGGTCACGGATGTCACACACGACGGGTA | 0.669 | 0.373 | 0.422 | 0.666 | 0.393 | 1.18 | 1.32 | 2.25 | 3.22 | 2.84 | 2.2 | 2.89 | 1.14 | 1.42 | 1.14 | 0.836 | -0.124 | 0.724 | 0.648 | 1.88
4 | GGAACGAGGGTAAAGTTGATAGCATCTGTCGACG | 0.472 | 0.494 | -0.531 | 0.361 | -0.696 | 3.37 | 5.63 | 6.72 | 4.9 | 7.39 | 2.48 | 2.91 | 0.376 | -0.666 | 0.544 | 0.0856 | -0.214 | 0.287 | -0.126 | 0.952
5 | TCGAGTAGGTTACCAATGGGGCATGCAGCTTTCT | -0.0297 | 0.818 | -0.705 | 0.567 | -0.608 | 1.07 | 0.261 | 1.08 | 0.922 | 1.1 | 2.81 | 2.63 | -0.851 | -0.804 | 0.0945 | 0.0825 | -0.874 | 0.433 | -0.816 | 0.932
6 | TGAATGCGGTTATAAGATCAGGGAACGTTGCAAA | -0.202 | -0.262 | -0.342 | -0.407 | -0.259 | -0.272 | -0.0336 | 0.0368 | 0.119 | -0.242 | -1.13 | 0.042 | 0.512 | 0.235 | 0.329 | -0.103 | 0.0437 | -0.0387 | -0.0517 | 0.025
7 | ATCGAAAGGTCGACGAGGCGAGTATACACCGTTT | 3.59 | 3.38 | 0.0627 | 2.5 | 0.404 | 4.27 | 2.48 | 2.74 | 0.711 | 1.71 | 0.214 | 1.62 | 0.933 | 1.13 | 1.44 | 2.47 | 0.0107 | 3.26 | 0.0419 | 3.84
8 | TCTCGGAGGACACGAAAGGTCACAGCTCGACATC | 4.58 | 5.46 | 4.91 | 4.7 | 0.595 | 4.62 | 2.83 | 4.15 | 3.13 | 3.77 | 2.07 | 2.97 | 0.919 | 0.445 | 3.93 | 5.57 | 1.09 | 6 | 2.7 | 4.78
9 | CCTCGGAGGACAACAGGAGGTCAGTGCTGCCAGA | 0.821 | 1.62 | 1.58 | 1.15 | -0.378 | 1.62 | 0.333 | 0.375 | -0.857 | -0.495 | -0.0147 | 0.469 | -1.04 | -1.78 | 0.702 | 1.78 | 0.131 | 2.05 | 0.116 | 2.92
10 | CGAACTAGGTCAAGGACAGTGATTCTCCGCACGC | 3.46 | 2.21 | 0.289 | 1.56 | -0.542 | 4.8 | 7.19 | 6.34 | 3.52 | 5.66 | 8.31 | 8.3 | 2.89 | 2.07 | 1.69 | 1.37 | -0.0135 | 2.28 | 0.11 | 4.21
11 | CCTGCTAGGTCATGGCCAGCTAATCTACAGTATG | 3.55 | 2.55 | 0.0955 | 1.76 | -0.401 | 3.99 | 2.7 | 3 | 0.634 | 2.16 | 4.25 | 3.91 | 0.0686 | -0.931 | 0.851 | 1.27 | -0.389 | 2.49 | -0.572 | 3.98
12 | TCTGCTAGGTCAGTTGGTCATCTAACGAGCTGCC | 1.16 | 0.727 | -0.519 | 0.51 | 0.317 | 1.66 | 0.954 | 2.16 | 1.52 | 2.1 | 2.75 | 3.27 | 0.685 | 0.261 | 0.396 | 0.316 | -0.767 | 0.721 | -0.587 | 3.47
13 | ACCTCTAGGTAAAGATAGTTCAGTGAATGCAAAT | 0.216 | 3.68 | 0.25 | 0.57 | -0.307 | 0.0564 | 0.269 | 0.318 | 0.0482 | 0.178 | 2.21 | 1.04 | -0.152 | 0.355 | -0.326 | 0.747 | 0.128 | 0.271 | -0.309 | 0.426
14 | AATACAGGGTCATCGTAGGCCATAGTACGCACAG | 7.3 | 6.74 | 3.23 | 4.97 | 1.39 | 6.02 | 6.89 | 6.05 | 2.98 | 4.83 | 3 | 4.39 | 3 | 2.05 | 3.8 | 5.45 | 0.773 | 5.17 | 0.832 | 4.27
15 | TCATATAGGTAATACAGGTGAACGTCGGCATCTA | 0.964 | 1.09 | 0.498 | 1.15 | 0.51 | 1.98 | 1.72 | 2.78 | 4.08 | 3.27 | 4.33 | 3.64 | 1.21 | 1.68 | 1.2 | 0.756 | 0.663 | 1.55 | 2.19 | 0.705
16 | TGTCAAAGTTCAAAGGTAACGTTAGTATCCACAC | 7.28 | 6.46 | 4.63 | 4.65 | 1.95 | 5.88 | 8.96 | 7.52 | 5.52 | 7.18 | 0.507 | 4.64 | 0.572 | 1.49 | 2.93 | 5.67 | 4.38 | 6.71 | 1.65 | 5.29
17 | TCTTGTCGATCAAAGGTTAAGAAAGCCGAAGCCT | 1.41 | 1.95 | 0.175 | 1.9 | 0.245 | 3.76 | 5.79 | 6.32 | 5.47 | 6.64 | 1.37 | 2.3 | -0.0137 | 0.486 | 0.668 | 1.62 | -0.394 | 2.19 | -0.0364 | 1.91
18 | ATATGTACGTTAAGGGTCATTCAGGTTGGTTCGC | 4.5 | 4.13 | 2.57 | 4.2 | 1.31 | 4.74 | 4.87 | 6.38 | 4.9 | 6.21 | 0.825 | 3.15 | 3.4 | 3.29 | 2.8 | 5.22 | 2.21 | 4.96 | 1.35 | 3.21
19 | ATCTCTAGGTAACAATTTCAGTGAAAGAGAGGAC | 0.775 | 0.589 | 0.266 | 0.374 | 1.34 | 0.437 | 0.734 | 0.62 | 0.676 | 0.649 | 3.38 | 2.8 | 1.3 | 1.6 | 0.669 | 0.204 | 0.98 | 0.221 | 1.81 | 0.518
